Only some compounds are listed: those with a hit (about 1.5% of all), similar ones and a draw of the others.
LANA DNA inh: blocks KSHV LANA C-terminal domain binding to DNA | inhibition, % at 9 µM | AID 504423 | 0.078% of 340,000 active | MBP-C-LANA/FAM-LBS DNA binding, fluorescence polarization;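 active means highest replicate inhibition at or above 60% at 9 µM, even if other replicates fall short; inactive means all replicates below 60% inhibition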;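 further: 0% = neutral control wells and 100% = 4 µM acridine orange control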
GLD-1 RNA inh: GLD-1-TGE RNA interaction inhibition (C. elegans); Q17339; purified GLD-1 + fluorescein TGE RNA, fluorescence polarization; inhibition, % at 5.96 µM; 0.44% of 320,000 active;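 active means percent inhibition above a per-plate cutoff, the plate mean of test compounds plus 3 SD, cut at about 30% in these data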;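 further: 0% = DMSO wells with GLD-1 and probe and 100% = wells lacking GLD-1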
Target sequence (Q17339 whole entry, looked up): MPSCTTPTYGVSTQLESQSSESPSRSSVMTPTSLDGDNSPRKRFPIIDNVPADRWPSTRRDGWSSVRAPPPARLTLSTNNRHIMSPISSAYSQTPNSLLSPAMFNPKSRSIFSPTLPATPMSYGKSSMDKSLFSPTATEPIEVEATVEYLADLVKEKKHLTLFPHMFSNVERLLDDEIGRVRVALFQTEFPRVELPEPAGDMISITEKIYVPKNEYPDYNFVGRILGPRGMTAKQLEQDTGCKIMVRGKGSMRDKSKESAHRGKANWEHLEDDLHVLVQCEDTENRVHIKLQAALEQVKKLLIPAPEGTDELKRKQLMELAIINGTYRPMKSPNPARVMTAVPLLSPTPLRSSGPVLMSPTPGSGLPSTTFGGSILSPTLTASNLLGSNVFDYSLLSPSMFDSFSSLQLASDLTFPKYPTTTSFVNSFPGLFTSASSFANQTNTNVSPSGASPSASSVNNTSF
Keap1 Nrf2 FP: disrupts human Keap1 binding to Nrf2 peptide. Q14145. Keap1 Kelch-Nrf2 peptide fluorescence polarization, 1536-well. inhibition, % at 9.4 µM. 0.15% of 340,000 active. AID 504523; in the data active means inhibition above about 12%;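 further: human Keap1 Kelch domain with fluorescein labeled Nrf2 9mer peptide probe; 0% = neutral control wells and 100% = peptide positive control; higher means more block of Keap1 binding to Nrf2 peptide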
E coli Lon inh: inhibits E. coli Lon protease | purified E. coli Lon protease, fluorescence polarization | inhibition, % at 7.94 µM | 0.42% of 360,000 active | AID 602123; in the data active means inhibition above about 13%, passing the limit was not always enough;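 further: 0% = enzyme with probe and DMSO and 100% = no enzyme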
LANA-H2B inh: blocks KSHV LANA binding to histone H2A/H2B. inhibition, % (no concentration beside the values). cell-free LANA-H2A/H2B peptide, fluorescence polarization. Q9QR71. 0.6% of 320,000 active; in the data active means inhibition mostly above about 10%, no sharp cut-off; inactive means mostly below about 6.7%
EBV gp42 inh: blocks Epstein-Barr virus glycoprotein 42 binding; Fluorescence polarization binding assay, mP read-out; 0.42% of 220,000 active; inhibition, % (tested at 21.74 µM); Q1HVG2; in the data active means inhibition above about 50%
An asterisk follows results filed as active; i = inactive; u = inconclusive; x = no result shown; + = active, no number.

SMILES | LANA DNA inh | GLD-1 RNA inh | Keap1 Nrf2 FP | E coli Lon inh | LANA-H2B inh | EBV gp42 inh
CC(=O)Oc1ccc2c(c1)Oc1cc(OC(C)=O)ccc1C21OC(=O)c2ccccc21 | 168* | 142* | 15* | x | 142* | 95*
Cc1c(NC(=O)c2ccccc2N(C)S(=O)(=O)c2ccccc2)c(=O)n(-c2ccccc2)n1C | 0 | 8 | 3 | 10 | 3 | -14
COc1ccc(Cl)cc1-c1cc(C(=O)Nc2ccc(Br)cc2)[nH]n1 | x | x | x | -7 | x | x
CN1CCN(C(=O)OCCOCCOC(=O)N2CCN(C)CC2)CC1 | -1 | x | 3 | -3 | x | x
CCCNC(=O)Cn1c(=O)/c(=C\c2ccc(-c3cccc([N+](=O)[O-])c3)o2)s/c1=C\C(=O)C(C)(C)C | 13 | -28 | 6 | -74 | 1 | 69*
Cc1ccc(CNC(=O)c2ccc(-n3cccc3)cc2)cc1 | 3 | x | -2 | -10 | x | 51*
COc1ccc(C2CC(c3ccccc3C)n3nc(N)nc3N2)cc1 (stereo unspecified) | -1 | 10 | -4 | -3 | -6 | -7
CSCC(O)Cn1[nH]c(=O)c2cc(Cl)c(Cl)cc2c1=O (stereo unspecified) | 0 | 1 | -5 | 6 | 16* | -7
CN(c1ccc(C(=O)NCc2ccncc2)cc1)S(=O)(=O)c1ccc(Cl)cc1 | 0 | 7 | -4 | 7 | -1 | x
c1ccc(CNc2c3ccccc3nc3ccccc23)cc1 | -7 | -3 | -2 | 4 | -2 | x
NC(=S)n1[nH]c(-c2ccc([N+](=O)[O-])cc2)c(N=Nc2cccc(Cl)c2)c1=O | 0 | x | -3 | 2 | x | 100*
CCOC(=O)c1c(C)[nH]c(C(=O)N2CCc3cc(OC)c(OC)cc3C2)c1C | -1 | 5 | 3 | -2 | -2 | x
Cc1ccccc1C(=O)Nc1sc2c(c1C(=O)O)CCC2 | -1 | 1 | -1 | 4 | 17* | -10
CSc1nsc(SCC(=O)Nc2ccc(C(N)=O)cc2)n1 | 0 | 10 | 0 | 6 | 31* | x
Cc1ccc2[nH]c3c(c2c1)CN(C(=O)CN1CCN(C(=O)c2ccco2)CC1)CC3 | x | 32* | x | x | -3 | 13
O=C(N/N=C/c1cccs1)c1cc(-c2cccc3ccccc23)n[nH]1 | 0 | 7 | -1 | -1 | 17* | -4
O=[N+]([O-])c1ccc(Sc2cccc[n+]2[O-])c2nonc12 | 19 | x | 20* | -34 | x | -10
Cc1ccc(NC(=O)CN2C(=O)C3CCCCN3C(=O)c3ccccc32)cc1 (stereo unspecified) | -1 | 4 | 0 | -3 | -6 | -8
CN1C(C)(C)CC(NC(=O)c2ccco2)CC1(C)C | 1 | 3 | 1 | -6 | -3 | x
O=C1c2cccc3c(N4CCCCC4)ccc(c23)C(=O)N1c1ccc(O)cc1 | 12 | 36* | u | -53 | 14 | -7
O=C1c2ccccc2OC2(C=Cc3ccccc3O2)N1Cc1ccccc1 (stereo unspecified) | -2 | 6 | -6 | 9 | 6 | -6
Cn1ccnc1C(OC(=O)c1ccc(Cl)cc1)C(F)(F)F (stereo unspecified) | 0 | -1 | -2 | -1 | 1 | x
COC(=O)CNc1c(-c2ccccn2)nc2ccc(Br)cn12 | 2 | 50* | -2 | 0 | 6 | 22
COC(=O)C1=C(C(=O)OC)C(c2ccccc2O)c2sc(=O)[nH]c2S1 (stereo unspecified) | -2 | 3 | -4 | 8 | -2 | -1
CCCCN(C(=O)c1ccc(N2CCCC2=O)cc1)c1c(N)n(Cc2ccccc2)c(=O)[nH]c1=O | 0 | 3 | 0 | -2 | 0 | x
SMILES | LANA DNA inh | GLD-1 RNA inh | Keap1 Nrf2 FP | E coli Lon inh | LANA-H2B inh | EBV gp42 inh
O=S1(=O)CC(N2CCN(CC3CC3)CC2)CN1CCc1ccccc1 (stereo unspecified) | x | x | x | 0 | x | x
COc1ccccc1CNC(=O)CN1C(=O)c2cccc(N)c2C1=O | 2 | 103* | 2 | -2 | 2 | x
COC1CCCN(Cc2c(C(=O)N3CCN(C4CCCCC4)CC3)nc3ccccn23)C1 (stereo unspecified) | 3 | 35* | 2 | 13 | -2 | x
COc1ccc(Cl)cc1NC(=O)N1CCC(C)CC1 | 0 | 5 | 3 | -5 | -9 | 4
CCN(CC)CCNC(=O)c1cn(CC)c2ccc(S(=O)(=O)N3CCOCC3)cc2c1=O | 0 | -2 | -6 | -3 | 8.5* | x
O=c1cc(-c2ccccc2)oc2cc(O)ccc12 | -1 | x | -7 | 0 | x | x
CC(OC(=O)c1ccc(S(=O)(=O)N(C)C)cc1)C(=O)Nc1ccc(Cl)cn1 (stereo unspecified) | 0 | -10 | -6 | -7 | 12* | -2
O=S(=O)(NCCN1CCOCC1)c1ccc(F)c(Cl)c1 | 2 | -6 | -1 | 2 | -1 | x
Cn1c(=O)c2c(nc(Br)n2C/C=N/NC(N)=S)n(C)c1=O | x | 5 | x | 11 | 3 | -17
CCC(C)N1C(=O)/C(=C/c2c(NCCCOC(C)C)nc3c(C)cccn3c2=O)SC1=S (stereo unspecified) | 10 | -85 | -5 | -241 | -11 | 130*
Cc1ccc(S(=O)(=O)NC2CCCCC2)cc1 | 3 | 1 | 5 | -1 | 45* | x
COc1ccc(NC(=O)c2cc(F)cc(F)c2)cc1S(=O)(=O)N1CCCCC1 | -1 | 6 | 0 | -3 | 18* | x
COc1cccc(/C=C/C(=O)OCC(=O)N2c3ccccc3CC2C)c1OC (stereo unspecified) | -1 | x | 2 | -4 | x | x
C=C(C)[C@@H]1C2=CC(C(=O)OC)=C(C[C@H](C(=C)C)[C@H]3O[C@H]3C3=C[C@H]1OC3=O)O2 | x | x | x | 0 | x | x
Cc1ccc(C(=O)OCC(=O)c2c[nH]c3ccccc23)cc1NC(=O)c1ccco1 | 4 | 3 | -7 | -3 | + | -7
Cc1ccc(NC(=O)CN(C)C(=O)C(c2ccccc2)c2ccccc2)cc1 | 0 | 2 | 0 | -6 | 0 | x
CCOC(=O)N(C)c1c(CC)nc2c(OCc3ccccc3OC)cccn12 | x | x | x | 3 | x | x
Cc1ccc2c(Cl)cc(Cl)c(OCC(=O)NCc3ccco3)c2n1 | x | x | x | x | x | 69*
Cc1c(C(=O)OC(C)C)nnn1-c1nonc1N | -1 | 2 | -2 | 4 | 3 | -12
O=C(NCc1ccc(C(F)(F)F)cc1)c1ccc(-c2cccnc2)c2ccoc12 | x | x | x | -7 | x | x
Cc1cc(O)c(C(=O)/C=C/c2ccccc2O)c(=O)o1 | -2 | x | -7 | -22 | 158* | x
C/C(=N/NC(=O)c1cc(-c2ccc(Cl)s2)[nH]n1)c1ccco1 | x | 1 | x | -5 | 4 | 1
Brc1ccc(C2=CC(c3ccco3)n3nnnc3N2)cc1 (stereo unspecified) | 2 | -9 | 1 | -5 | 2 | -5
Cn1cccc1CC(=O)NNC(=O)Nc1ccc(Cl)cc1 | 1 | 2 | 1 | -4 | 76* | -9
CCN(CC)CCN1C(=O)C(O)=C(C(=O)c2ccc(C)o2)C1c1ccccn1 (stereo unspecified) | x | 2 | x | x | 16* | x

Compound activity (PubChem)
